# Env fusion inh: blocks HIV Env-driven cell-cell fusion. HeLa-JRFL Env/CEM21 cell fusion, luciferase. inhibition, % at 12.3 µM. 360,000 tested, 1.1% active. AID 651610;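 active = mean replicate inhibition score of at least 50 and every replicate individually at or above 50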;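 note: 0% = plate neutral controls and 100% = maraviroc near 300 nM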
# PAX8 inh HTS: PAX8 transcriptional activity inhibition. RMG-I TPO-luciferase reporter, SteadyGlo, 24 h. inhibition, % at 12.6 µM. 360,000 tested, 1.2% active;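 active = mean replicate inhibition at least 60% with every replicate also reaching 60%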;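 note: luciferase light reporting Pax8 driven TPO promoter activity; plate controls were median of neutral control wells for no effect and mitoxantrone controls for full effect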
# PGC1a acetyl inh: modulators of PGC1a acetylation; 350,000 tested, 0.17% active; inhibition, % at 15.6 µM; U2OS PGC1a acetylation, AlphaScreen anti-acetyl-lysine; with virally co-expressed GCN5 acetyltransferase; AID 651687;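 active = every replicate shows inhibition of at least 40%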;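 note: 0% = neutral control wells and 100% = positive control wells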
# CFTR F508del cor: CFTR F508del correction in bronchial cells; CFBE cells, YFP halide quenching; stimulated with forskolin plus potentiator P3; % fluorescence drop versus neutral controls; activity (quench increase), % at 7.58 µM; 350,000 tested, 0.36% active;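 active = mean added fluorescence quench of at least 8% versus neutral control, with both replicates also reaching 8%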;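 note: cells transiently co-express mutant CFTR-F508del with the halide-sensitive YFP; corrector assay measuring rescue of mutant channel to the surface after 24 h compound exposure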
# EWS-Fli block: inhibitors of EWS/Fli oncoprotein transcriptional activity; 350,000 tested, 0.67% active; inhibition, % at 12.6 µM; A673 NR0B1-luciferase reporter, viability-normalised;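 active = mean inhibition of at least 50% after viability correction, with every replicate also passing that limit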;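 note: firefly luciferase signal divided by Alamar Blue viability fluorescence both relative to DMSO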
# INS-1E GSIS act: primary screen for activators of insulin secretion dependent on glucose, INS-1E cells, GLuc reporter luminescence | INS-1E GLuc reporter insulin secretion, 2-3 h | activation, % at 16.6 µM | 370,000 tested, 0.61% active | AID 743287;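 active = lowest replicate activation of at least 40%, so every replicate reaches that level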;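 note: 0% = median of neutral control wells and 100% = median of IBMX positive control wells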
# An asterisk follows results filed as active; ? = inconclusive; · = no result shown; [ ] = remark or other dose. An excerpt weighted towards active compounds, which were near 2.7% of everything screened.
SMILES,Env fusion inh,PAX8 inh HTS,PGC1a acetyl inh,CFTR F508del cor,EWS-Fli block,INS-1E GSIS act
C[C@@H]1CCCCO[C@@H](CN(C)Cc2ccc(C(F)(F)F)cc2)[C@H](C)CN([C@H](C)CO)C(=O)c2cc(NC(=O)Nc3ccc4c(c3)OCO4)ccc2O1,65.0*[16.7 µM],71.4*,-4.8,0.8,26.2,-12.8
COc1ccc2c(c1)OC[C@H]1[C@H]2N2C(=O)c3cc(OC)c(OC)cc3NC(=O)[C@@]2(C)[C@H]1c1ccccc1,-31.2,-24.0,·,1.0,-7.5,-13.6
COc1ccccc1-c1ccc2c(c1)O[C@H](CN(C)Cc1ccc3c(c1)OCO3)[C@H](C)CN([C@@H](C)CO)S2(=O)=O,43.2[16.7 µM],87.8*,-18.7,-3.3,-30.7,-21.9
CCC(=O)N(C)C[C@H]1Oc2cc(C#Cc3ccncc3)ccc2S(=O)(=O)N([C@H](C)CO)C[C@H]1C,-91.7[16.7 µM],·,9.6,3.8,-3.1,-20.6
Cc1cc(C)nc(/N=C(\N)Nc2cccc(OCc3ccccc3)c2)n1,-15.8,36.1,-5.9,-0.5,53.1*,·
Nc1ccc(S(N)(=O)=O)cc1N,3.0,-8.3,12.5,1.7,-17.4,4.8
Cc1ccc(OCCCCn2cnc3ccccc32)cc1,-18.1,0.8,4.6,-0.3,5.8,-28.5
C[C@@H]1CN([C@@H](C)CO)C(=O)c2cccc(NC(=O)Nc3ccccc3)c2O[C@@H]1CN(C)C(=O)Nc1ccc(C(F)(F)F)cc1,0.3[16.7 µM],·,10.5,2.2,-6.9,-8.0
Cc1ccc(S(=O)(=O)Nc2ccc3c(c2)C(=O)N([C@@H](C)CO)C[C@H](C)[C@H](CN(C)C(=O)Nc2ccc(F)cc2)O3)cc1,·,10.2,6.3,-0.4,4.0,-10.4
O=C(CCCc1ccccc1)c1ccc2c(c1)OCCO2,·,·,-8.7,0.3,86.4*,12.4
O=C(C[C@H]1C[C@H]2c3cc(NC(=O)NC4CCCC4)ccc3O[C@H]2[C@@H](CO)O1)NC1CCCCC1,83.7*[16.7 µM],3.4,30.2,-2.9,2.7,5.8
CN(C)C(=O)C[C@H]1C[C@@H]2c3cc(NC(=O)NC4CCCCC4)ccc3O[C@@H]2[C@H](CO)O1,75.4*[16.7 µM],-0.5,-4.0,-1.6,-11.6,0.9
CO[C@@H]1CN(C)C(=O)c2cc(NC(=O)Nc3c(C)noc3C)ccc2OC[C@@H](C)N(C)C[C@H]1C,15.4[16.7 µM],1.2,-6.8,-6.4,-8.7,4.5
CN(C)C(=O)C[C@@H]1C=C[C@@H](NC(=O)Nc2cccc(F)c2)[C@H](CO)O1,1.7[16.7 µM],-12.6,2.4,-0.6,-10.6,23.3
C[C@H](CO)N1C[C@H](C)[C@H](CN(C)S(=O)(=O)c2ccccc2)Oc2ncc(-c3cccc(C(=O)N(C)C)c3)cc2C1=O,-19.7[16.7 µM],-21.4,-3.6,0.7,1.1,2.6
COc1cc(NC2c3ccccc3C(=O)N2Cc2ccccc2Cl)cc(OC)c1 (stereo not given),64.5*,3.6,-20.3,-1.4,-7.9,2.5
Cc1cc2oc(C(=O)NCCc3ccc(S(N)(=O)=O)cc3)c(C)c2cc1C,8.1,10.0,-2.2,11.7*,9.9,9.8
C[C@@H]1CCCCO[C@@H](CN(C)C(=O)C2CCCCC2)[C@@H](C)CN([C@H](C)CO)C(=O)c2cc(NC(=O)Nc3ccc(F)cc3)ccc2O1,-20.3[16.7 µM],2.2,11.4,-4.1,1.6,2.7
COc1ccc(NC(=O)N(C)C[C@@H]2Oc3ccc(NS(=O)(=O)c4ccc(F)cc4)cc3C(=O)N([C@@H](C)CO)C[C@@H]2C)cc1,·,·,-17.6,-0.6,-2.9,3.4
CCNc1nc(NCC)n2c(SCC(=O)N(CC)C3CCCCC3)nnc2n1,-10.8,1.0,·,·,·,73.7*
O=C(NCc1nc2ccccc2[nH]1)C1=C[C@@H](c2ccc(Br)cc2)C[C@@H](OCCCCO)O1,-27.4,9.2,-3.5,-2.0,15.2,-19.1
C[C@@H]1CN([C@H](C)CO)C(=O)c2cc(-c3ccccc3)cnc2O[C@@H]1CN(C)C(=O)Nc1ccccc1F,-25.7[16.7 µM],·,9.7,-1.1,-3.2,12.5
Nc1[nH]c(C(=O)c2ccccc2)c(-c2ccccc2C(F)(F)F)c1C(=O)NCCc1c[nH]c2ccccc12,-26.2,5.9,·,9.8*,-21.3,-20.5
Cc1cccc(CNc2ncnc3ccc(-c4ccc5c(c4)OCCO5)cc23)c1,80.3*,80.2*,-10.2,-0.5,21.5,-15.6
O=C(C[C@@H]1CC[C@H]2[C@@H](COC[C@@H](O)CN2S(=O)(=O)c2cccc(Cl)c2)O1)Nc1ccc(-c2ccccc2)cc1,·,20.8,-4.2,-0.8,-0.7,10.7
SMILES,Env fusion inh,PAX8 inh HTS,PGC1a acetyl inh,CFTR F508del cor,EWS-Fli block,INS-1E GSIS act
CC=Cc1ccc2n(c1=O)C[C@H]1[C@H](CO)[C@@H](C(=O)NCCC)[C@@H]2N1C(=O)C1CCCC1 (mixture of isomers),·,·,·,-2.0,-6.4,7.4
CCCN(C)C[C@@H]1Oc2cc(C#Cc3cccc(OC)c3)ccc2S(=O)(=O)N([C@@H](C)CO)C[C@@H]1C,8.3[16.7 µM],-5.1,-42.7,1.1,8.1,9.8
O=C(Nc1ccc(F)cc1)Nc1ccc2c(c1)[C@@H]1C[C@@H](CC(=O)N3CCCCC3)O[C@@H](CO)[C@@H]1O2,-9.4[16.7 µM],13.2,-6.7,-0.3,-16.1,-12.2
COc1ccccc1-c1ccc2c(c1)O[C@@H](CN(C)Cc1ccc3c(c1)OCO3)[C@@H](C)CN([C@@H](C)CO)S2(=O)=O,27.1[16.7 µM],66.3*,-64.9,1.3,24.8,-24.2
Brc1ccc2ncnc(NCc3ccccc3)c2c1,·,·,42.4*,·,·,·
Cc1noc(C)c1NC(=O)N(C)C[C@H]1OCCCC[C@@H](C)Oc2ccc(NS(=O)(=O)c3ccc(F)cc3)cc2C(=O)N([C@H](C)CO)C[C@@H]1C,59.9*[16.7 µM],-18.3,·,0.5,-9.0,20.8
C[C@@H]1CN([C@@H](C)CO)S(=O)(=O)c2ccc(-c3ccccc3)cc2O[C@H]1CN(C)S(=O)(=O)c1ccccc1F,34.2[16.7 µM],63.4*,1.2,?,10.4,2.4
O=C(C[C@H]1C[C@@H]2c3cc(NC(=O)Nc4ccccc4)ccc3O[C@@H]2[C@H](CO)O1)NCc1ccccn1,-0.2[16.7 µM],-6.3,-1.8,-0.5,-6.3,2.1
C[C@H](CO)N1C[C@H](C)[C@H](CN(C)C(=O)NC2CCCCC2)OCCCC[C@H](C)Oc2ccc(NC(=O)C3CCCCC3)cc2C1=O,-78.2[16.7 µM],13.1,7.6,-1.5,3.7,-21.2
CCC(=O)N1CC2(CCN(C(=O)NC(C)C)CC2)c2c(n(C)c3cc(OC)ccc23)[C@H]1CO,·,·,-5.3,0.5,-8.2,19.3
Cc1ccc(S(=O)(=O)Nc2cccc3c2O[C@@H](CN(C)Cc2ccc(Cl)c(Cl)c2)[C@@H](C)CN([C@H](C)CO)C3=O)cc1,86.7*[16.7 µM],31.7,7.5,3.0,12.8,-11.7

# Screening results as filed in PubChem BioAssay.
